HT1080-NT tox = kills 2HG-producing HT-1080-NT fibrosarcoma cells; HT-1080-NT fibrosarcoma viability, CellTiter-Glo ATP luminescence, 48 h; Potency, µM (highest dose often 46.1 µM), without a hit: top-dose activity, negative = less viability, actives largely listed as cytotoxic; 360,000 tested, 1.6% active;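 also: NT is the 2HG producing partner of a matched IDH1 knockdown line; 0% = DMSO-treated cells and -100% = media-only wells without cells; nearly all actives have a fitted effect of over 55% in size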
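Fibrosarcoma NT cells, 750 per well in 5% FBS RPMI, were exposed to compound for 48 hours. Viability: CellTiter-Glo luminescence.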
HT1080 IDH1KD tx = HT-1080 IDH1 knockdown cell toxicity (counter line); HT-1080 IDH1 knockdown viability, ATP luminescence, 48 h; Potency, µM (series often up to 46.1 µM), for the others: at the highest dose activity, negative = toxicity, usual class: cytotoxic; 360,000 tested, 2% active;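 also: 0% = DMSO wells and -100% = cell-free medium wells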
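In this qHTS, HT-1080 cells depleted of IDH1 are exposed for 48 h at 37 °C to compound titrations. Toxicity is scored from CellTiter-Glo luminescence, with DMSO as full viability and medium alone as none.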
TDP1 cell noCPT = qHTS for Inhibitors of human tyrosyl-DNA phosphodiesterase 1 (TDP1): qHTS in cells in absence of CPT | DT40 Tdp1-/- hTDP1 cells, no CPT, ATP luminescence, 48 h | Potency, µM (top dose mostly 46.2 µM), for inactives: at the highest dose activity change, negative = growth inhibition, actives largely listed as inhibitors | 420,000 tested, 15% active | AID 686978, 2013; also: nearly all actives have a fitted effect of over 55% in size
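Chicken DT40 Tdp1-/- cells stably complemented with human TDP1 were seeded at 400 cells/well with DMSO in place of 20 nM camptothecin. After compound pinning, cells grew at least 48 hr at 37 °C; viability read by CellTiter-Glo luminescence.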
KB-V1 MDR tox = kills drug-selected multidrug resistant KB-V1 cells; AID 1347076; KB-V1 MDR cells viability, CellTiter-Glo, 72 h; 400,000 tested, 3.4% active; Potency, µM (doses to about 46.1 µM), most hits filed as cytotoxic; also: nearly all actives have a fitted effect of over 60% in size
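KB-V1, DMEM (no phenol red) + 10% FBS; cpd pin-transferred, titration series; 72 h, 37 degrees C; CellTiter-Glo, luminescence. Data normalized, curve-fit.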
TDP1 cell CPT = growth inhibition of DT40 Tdp1-/-;hTDP1 cells with camptothecin (screen for TDP1 inhibitors); chicken DT40 Tdp1-/-;hTDP1 cells + 20 nM CPT, ATP luminescence, 48 h; Potency, µM (top dose mostly 46.2 µM), for inactives: top-dose activity change, negative = growth inhibition, usual class: inhibitors; 420,000 tested, 12% active; AID 686979; also: nearly all actives have a fitted effect of over 55% in size
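Cell growth measured by CellTiter-Glo luminescence after a minimum 48 h, 37 C compound exposure with 20 nM CPT in Tdp1-knockout DT40 cells stably expressing hTDP1, seeded 400/well; qHTS titration format.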
KB-3-1 cytotox = kills parental KB-3-1 adenocarcinoma cells | 400,000 tested, 1.4% active | KB-3-1 viability, CellTiter-Glo ATP luminescence, 72 h | Potency, µM (series often up to 46.1 µM), most hits filed as cytotoxic | AID 1347075; also: nearly all actives have a fitted effect of over 60% in size
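Viability of parental KB-3-1 cells, measured by CellTiter-Glo luminescence, followed a 72 h incubation at 37 °C with pinned compounds in phenol-red-free DMEM containing 10% FBS.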
Numbers without * were called inactive; i = inactive; ? = inconclusive; . = not tested or not shown; [ ] = dose if it differs, or a comment. Shown are actives, neighbours in structure and some others; about 19% of the full set was active somewhere. Calls follow the shape of the dose curve; as a rule, active = well fitted curve in the direction sought with a large enough effect; inconclusive = small, poorly fitted or top-dose-only effect, or another doubt; inactive = no such curve, though single readings can be large; an effect the other way counts as inactive or inconclusive. Unless noted, % is scaled to controls: 0 for no effect and ±100 for the full control effect; potency is read from the fitted curve at half-maximal effect.

SMILES	HT1080-NT tox	HT1080 IDH1KD tx	TDP1 cell noCPT	KB-V1 MDR tox	TDP1 cell CPT	KB-3-1 cytotox
CCN(C[C@H]1N[C@@](CC)(C(=O)OC)[C@H]2C(=O)N(C)C(=O)[C@@H]12)S(=O)(=O)c1ccc(OC(F)(F)F)cc1	-2.1%	-4.3%	?	i	?	i
Cc1cc(NC(=O)Cn2cnc3sc(C)c(C)c3c2=O)no1	0.2%	-10.8%	-10.1%	i	-2.6%	i
CCCOc1ccccc1NC(=O)/C=C/c1ccc(OC)c(S(=O)(=O)N2CCOCC2)c1	-11.4%	-16.7%	16.4µM*	i	?	i
O=C1C=C(c2ccc3c(c2)oc2ccccc23)C[C@@H](c2ccc(Cl)cc2)C1	12.0%	18.7%	?	i	?	i
O=C(Nc1ccc(F)c(Cl)c1)N1CCC2(CC1)Oc1ccccc1C(=O)N2Cc1ccccc1F	.	.	11.6µM*	.	?	.
Cc1ccc(NC(=O)CSc2nc(N)cc(N)n2)cc1S(=O)(=O)N1CCOCC1	-6.7%	-4.6%	-11.9%	i	-3.0%	i
CC(=O)c1ccc(NC(=O)c2noc(C(C)C)c2[N+](=O)[O-])cc1	7.7%	3.4%	2.4%	i	-3.5%	i
CCN1C(=O)[C@@H]2[C@@H](c3ccc(-c4ccc(F)cc4)c(OC)c3)N3CCCC[C@@]3(C(=O)OC)[C@@H]2C1=O	0.0%	19.3%	16.4µM*	i	16.4µM*	i
COc1ccccc1CNCCSc1nnnn1C	.	.	-13.7%	i	2.6%	i
c1ccc2c(c1)oc1c(-c3ccc4nccn4c3)cccc12	?	?	?	?	?	i
CN1CCN(C(=O)c2ccc3c(c2)N(Cc2ccc(C(F)(F)F)cc2)C(=O)c2ccccc2S3)CC1	.	.	20.6µM*	i	?	?
CC(=O)Nc1cccc(-c2nc3ccccc3o2)c1	8.4%	11.1%	?	i	-11.0%	i
CCCNC(=O)c1c(NC(=O)c2ccccc2)sc2c1CCC(C(C)(C)C)C2 (stereo unspecified)	.	.	-11.4%	i	2.0%	i
Cc1ccc(N=Cc2c(O)n(-c3cc(Cl)ccc3N3CCOCC3)c(=O)c3ccccc23)cc1C	15.3%	6.2%	6.51µM*	i	7.31µM*	i
COc1cccc(CNCCO)c1OCc1ccc(Cl)cc1	-1.5%	-9.0%	-29.8%	i	?	i
CCc1ccc(NC(=O)C(C)Sc2nc(-c3ccco3)c(C#N)c(=O)[nH]2)cc1 (stereo unspecified)	-29.5%	-18.0%	-11.1%	i	-17.6%	i
CCCCOC(=O)N/N=C/C=C/c1ccccc1	13.1%	-4.8%	-3.7%	i	22.3%	i
CN(c1ccc(F)cc1)S(=O)(=O)c1ccc(Cl)c(C(=O)Nc2ccncc2)c1	-5.7%	-21.8%	13µM*	?	18.4µM*	?
CCCNC(=O)C1(C)CCN(Cc2cc(-c3ccccc3)on2)C1 (stereo unspecified)	-0.8%	1.6%	14.6µM*	i	?	i
CC(=O)c1cc(-c2ccccc2)n(CC(=O)Nc2cccc(C)c2)c1C	-25.2%	-13.7%	14.6µM*	i	18.4µM*	i
COCCN1C[C@@H](CO)O[C@@H](n2cnc3c(N(C)C(C)C)ncnc32)C1	?	?	-8.9%	i	4.0%	i
COc1cccc(C2=CC(=O)C(C(C)(C)C)N2C(C)(C)C)c1 (stereo unspecified)	4.8%	3.8%	20.6µM*	i	?	i
CC1CCN(C(=O)CN2CCSc3ccc(S(=O)(=O)N(C)C)cc32)CC1	.	.	.	?	.	i
CNC(=S)N/N=C/c1ccc(-c2cccc(C(=O)O)c2)o1	?	?	8.2µM*	20.6µM*	9.2µM*	14.6µM*
Cc1ccc(C(=O)N2CCN(C(=O)c3ccccc3)C2c2ccc(N(C)C)cc2)cc1 (stereo unspecified)	-1.2%	3.1%	?	?	-6.9%	i
SMILES	HT1080-NT tox	HT1080 IDH1KD tx	TDP1 cell noCPT	KB-V1 MDR tox	TDP1 cell CPT	KB-3-1 cytotox
COc1ccc(CNC(=O)Cc2c(C)c3ccc(O)cc3oc2=O)cc1	.	.	-2.0%	i	3.3%	i
COc1ccccc1NC(=O)Cn1c(=O)n(Cc2ccc3c(c2)OCO3)c(=O)c2oc3ccccc3c21	.	.	-3.0%	.	5.2%	.
CC(C)c1ccc(NC(=O)c2ccc(=O)n(Cc3ccccc3)c2)cc1	.	.	20.6µM*	?	16.4µM*	?
CC(C)Oc1ccc(C(CC(=O)O)c2ccc(F)cc2)cc1 (stereo unspecified)	8.4%	18.4%	-2.1%	i	23.4%	i
Cc1onc(-c2ccccc2Cl)c1C(=O)c1ccccc1	6.3%	10.2%	?	i	-9.4%	i
Cc1ccc(Nc2cc(C)nn2-c2nc(C)cc(=O)[nH]2)cc1	?	?	0.562µM*	?	0.794µM*	1.41µM*

Screening results as filed in PubChem.
